IMPase inh: membrane-permeable compound that blocks inositol monophosphatase. 120,000 tested, under 10 active. AID 901. inhibition (IP1 accumulation), % at 46.1 µM. P97697. CHO-M1 cells, IP1 accumulation, HTRF TR-FRET ratio; active = well fitted curve in the direction sought with a large enough effect in the signal ratio, not every such curve was filed as active; inconclusive = small, poorly fitted or top-dose-only effect, or a change in a side signal; inactive = no such curve, though single readings can be large or run the other way; the % refers to the signal ratio;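 note: cells stimulated with carbachol in lithium chloride buffer; higher means more IMPase inhibition seen as more IP1 and lower FRET ratio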
Target sequence (P97697 whole entry, looked up): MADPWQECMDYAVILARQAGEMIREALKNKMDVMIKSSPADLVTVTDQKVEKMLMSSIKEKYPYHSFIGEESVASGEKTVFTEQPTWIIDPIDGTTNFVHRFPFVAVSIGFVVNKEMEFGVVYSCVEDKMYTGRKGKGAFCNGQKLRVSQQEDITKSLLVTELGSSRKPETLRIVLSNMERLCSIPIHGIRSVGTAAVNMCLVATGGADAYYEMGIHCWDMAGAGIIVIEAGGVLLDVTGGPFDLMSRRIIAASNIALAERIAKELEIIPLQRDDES
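Seeded CHO-M1 cells were dosed with compound at up to 46 uM, stimulated with carbachol for 30 min, then lysed in IP-One detection reagents. Higher IP1 lowers the TR-FRET signal.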
ALOX15B inhib: blocks human 15-lipoxygenase 2 activity; Potency, µM (top dose mostly 57.1 µM), most hits filed as inhibitors; purified 15hLO-2, xylenol orange hydroperoxide absorbance; actives 0.56% (n = 110,000); AID 881; O15296; note: nearly all actives have a fitted effect of over 60% in size
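Purified human 15hLO-2 (50 nM) preincubated 15 min with compound, then 45 uM arachidonic acid for 90 min at RT in 25 mM Hepes pH 7.5, 0.01% Triton X-100. Hydroperoxide detected by Fe-xylenol orange; 573/405 nm absorbance ratio.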
HPGD block: HPGD (human) dehydrogenase inhibition; AID 894; Potency, µM, actives largely listed as inhibitors; actives 4.3% (n = 150,000); P15428; purified HPGD, NADH fluorescence kinetic, PGE2 substrate; active = well fitted inhibition curve with a large enough effect, not every such curve was filed as active; inconclusive = small, poorly fitted or top-dose-only effect, or another doubt; inactive = no such curve, though single readings can be large or run the other way
Target sequence (P15428 whole entry, looked up): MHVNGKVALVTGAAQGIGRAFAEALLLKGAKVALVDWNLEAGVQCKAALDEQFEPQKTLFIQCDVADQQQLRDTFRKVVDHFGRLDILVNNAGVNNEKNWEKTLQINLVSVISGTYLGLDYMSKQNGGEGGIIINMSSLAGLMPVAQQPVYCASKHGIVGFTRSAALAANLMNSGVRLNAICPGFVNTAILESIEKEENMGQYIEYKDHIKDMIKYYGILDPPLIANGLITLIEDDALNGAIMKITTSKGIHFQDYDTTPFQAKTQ
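20 nM HPGD preincubated 15 min at room temperature with compound in 50 mM Tris-HCl pH 8, 0.01% Tween 20. Started with 1 mM NAD+ and 30 uM prostaglandin E2; NADH fluorescence (360/450 nm) read 5 times over 30-s intervals, last minus first.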
IMPase Li cell: IMPase inhibition in cells with lithium potentiation; CHO-M1 cells, IP1 TR-FRET (IP-One), carbachol + lithium; Potency, µM (doses to about 59.4 µM), actives largely listed as inhibitors; actives 0.35% (n = 210,000); AID 1457;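 note: IP1 builds up when IMPase is blocked and the TR-FRET signal falls; nearly all actives have a fitted effect of over 50% in size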
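CHO-M1, 2000 cells/well, 16–30 h culture; cpd + low Li+, 30 min 37C; lysis with d2-IP1/Eu-anti-IP1 Ab, 10 min RT; TR-FRET 665/620 ratio and 620 channel; AC50 via Hill.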
PNC inhibitor: blocks assembly of the perinucleolar compartment; PC3M PTB-GFP, PNC prevalence imaging, 16 h; stronger effect = lower value; activity change (PNC), negative = inhibition, % at 10 µM; actives 3.1% (n = 140,000);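 active = readout at or below -70, meaning at least 70% loss of cells showing the perinucleolar compartment, a nuclear body marking cancer cells; inconclusive = readout between -30 and a set limit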
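PC3M cells stably expressing PTB-GFP, 750–1000 cells/well, treated 16 h at 37 °C with compound (23 nl of library stock), in duplicate. After paraformaldehyde fixation and Hoechst stain, imaged at 20x; PNC prevalence scored by image analysis.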
12-hLO inh: inhibitors of human 12-lipoxygenase (ALOX12); purified 12-hLO, xylenol orange hydroperoxide absorbance; Potency, µM (doses to about 57.1 µM), actives largely listed as inhibitors; actives 0.12% (n = 150,000); note: nearly all actives have a fitted effect of over 55% in size
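Xylenol orange chromogenic assay: hydroperoxide from 12hLO oxidises Fe(II), giving red-shifted Fe(III)-XO absorbance. Conditions: 150 nM enzyme, 40 uM arachidonic acid, 25 mM Hepes pH 7.0, 0.01% Triton X-100, 30 min, room temperature.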
Numbers stand for hits; . = inactive; ? = inconclusive; / = not tested or not shown; [ ] = another dose, or the depositor's remark. Most compounds without a hit are left out; they make up all but 5.3% or so of the library. Unless noted, calls come from the whole dose curve; as a rule, active = well fitted curve in the direction sought with a large enough effect; inconclusive = small, poorly fitted or top-dose-only effect, or another doubt; inactive = no such curve, though single readings can be large; an effect the other way counts as inactive or inconclusive.

SMILES	IMPase inh	ALOX15B inhib	HPGD block	IMPase Li cell	PNC inhibitor	12-hLO inh
Nc1cc2c(cc1[N+](=O)[O-])OCCOCCOCCO2	/	/	/	.	/	/
CCc1ccccc1NC(=S)N(CCc1ccncc1)C(C)C	/	/	/	.	/	/
Cc1nnc(SCC(=O)Nc2ccc(Cl)cn2)s1	.	/	.	.	-119	.
COc1ccc(CNC(=O)c2n[nH]c3ccccc23)cc1OC	/	/	/	.	/	/
COc1cccc2c1CCC1=CC(=O)CC[C@@]12C	/	.	.	.	/	.
c1ccc2nc(-c3ccc4c(c3)OCO4)ccc2c1	/	/	/	.	/	/
Cc1cccc(C(=O)NC(=S)NNC(=O)COc2ccc(Cl)cc2)c1	/	/	/	.	/	/
CN(c1ccc(OCC(=O)OCC(=O)Nc2c(F)c(F)c(F)c(F)c2F)cc1)S(=O)(=O)c1ccc(F)cc1	/	/	.	.	-107	.
Nc1nc(=S)c2[nH]cnc2[nH]1	/	.	35.5µM	.	/	.
C=CCNC(=O)COc1ccc(Br)cc1Cl	.	.	?	.	-113.7	.
c1cn2cc(-c3ccc4c(c3)OCO4)nc2s1	.	.	32µM	.	.	?
COc1ccc(OC)c(Nc2ccc(C(=O)O)cc2[N+](=O)[O-])c1	.	/	16µM	.	.	.
CC(=O)c1ccc(-c2nnc(CCC(=O)N(C)Cc3c(C)nc4ccccn34)o2)s1	/	/	/	.	/	/
Cc1ccc(C)c(-c2nnc(OCC(=O)Nc3cc(C)on3)c3ccccc23)c1	.	.	.	.	.	.
CC(NC(=O)COC(=O)Cc1ccsc1)C1CC2CCC1C2 (configuration not stated)	.	.	28.2µM	.	.	.
COc1ccc(CNc2ccnc(-c3ccc(N(C)C)cc3)n2)c(OC)c1	/	.	/	.	/	/
CCc1ccc(CNC(=O)Cn2nc(-c3ccc(C)cc3)ccc2=O)cc1	/	/	/	.	/	/
N#CC1=C(N)Oc2ccc3ccc(O)cc3c2C1c1ccsc1 (configuration not stated)	.	/	?	.	?	.
O=C(NC(=S)Nc1cc(C(F)(F)F)ccc1N1CCOCC1)c1sc2ccccc2c1Cl	.	/	.	.	.	.
Cn1cc(Cl)c(C(=O)NC(=S)Nc2sc3c(c2C#N)CCCCC3)n1	/	/	10µM	.	.	.
O=C(NC(=S)N1CCN(c2ccc(Cl)cc2[N+](=O)[O-])CC1)c1ccco1	/	/	?	.	-81	.
COc1cccc(-c2noc(CCC(=O)NCC3CCCO3)n2)c1 (configuration not stated)	/	/	/	.	/	/
COc1cc2oc(=O)c3c(c2cc1OCC(=O)c1c(C)n(C)c2ccccc12)CCCC3	/	/	?	10µM	?	.
CCCCC(=O)Nc1cccc(-c2nn3c(C)nnc3s2)c1	.	.	16µM	.	.	.
CCCNC(=O)c1ccc2c(c1)ncn2-c1ccccc1OC	.	.	18µM	.	?	.
SMILES	IMPase inh	ALOX15B inhib	HPGD block	IMPase Li cell	PNC inhibitor	12-hLO inh
CC(=O)Nc1ccc(S(=O)(=O)NCc2cccnc2)cc1	/	/	.	.	.	.
Cc1ccc2c(n1)sc1c(-c3ccc(Br)cc3)c(C#N)c(N)nc12	.	.	?	.	.	.
O=C(NCc1cccnc1)c1ccc(Cl)cc1[N+](=O)[O-]	.	.	.	.	?	.
O=C(c1cccc(F)c1)N1CCN(C(=O)c2nn3cccnc3c2Cl)CC1	.	.	.	.	.	.
O=C(Nc1ccccc1)C1=C[C@@H](C2CC2)C[C@@H](OCCCCO)O1	/	/	/	.	/	/
CCCS(=O)(=O)N1CCCC(C(=O)NCCc2ccc(OC)c(OC)c2)C1 (configuration not stated)	.	.	.	.	-92	.
O=C(COc1ccccc1)NNC(=S)NC(=O)c1ccc(Cl)cc1Cl	.	/	35µM	.	.	.
CCCCn1nnc(NC(=S)NC(=O)c2ccc(-c3cccc(Cl)c3Cl)o2)n1	.	/	/	/	.	.
Cc1ccc(CNC(=O)CCCOc2cc(=O)n(C)c3ccccc23)o1	.	.	.	.	.	.
C/C(=N\NC(=O)c1ccncc1)C12CC3CC(CC(C3)C1)C2	/	/	.	.	-118.2	.
O=C(Nc1ccc(N2CCOCC2)c(F)c1)c1ccncc1	.	.	.	.	.	.
O=C(/C=C/c1ccc(F)cc1)NCc1cccs1	/	/	.	.	?	.
CCCCC(=O)Nc1nc(C)c(C(C)=O)s1	.	.	.	.	.	.
CS(=O)(=O)Nc1cccc(-c2cncnc2NCc2cccnc2)c1	/	.	/	.	/	/
O=C(/C=C/c1ccco1)NC(=S)Nc1ccccc1N1CCOCC1	.	?	.	.	-109	?
c1ccc(-c2nnc3n2CCCC3)cc1	.	.	14µM	.	?	.
CCC(=O)Nc1ccc2nc(SCC(=O)N3CCCC3)sc2c1	.	.	15.8µM	.	.	.
Cc1c(N(C(=O)c2ccccn2)C2(C(=O)NC3CCCC3)CCCCC2)c(=O)n(-c2ccccc2)n1C	/	/	/	.	/	/
CN(C)c1ncc2nc(-c3ccc(Cl)cc3)c(=O)n(-c3ccccc3)c2n1	/	.	/	2.8µM	/	/
COCCn1nnnc1SCC(=O)Nc1ccc2c(c1)OCO2	/	/	/	.	/	/
O=C(NCc1ccccc1)c1cccc(Br)n1	/	.[0.0915 µM]	31.6µM	.	?	.[0.00818 µM]
Cc1noc(C)c1-c1ccc2ncnc(NC3CC3)c2c1	/	.	14.1µM	.	/	.
O=C(CSc1n[nH]c(-c2cccs2)n1)NCc1cccs1	?	/	17.8µM	.	.	.
O=S(=O)(CCn1cccc1)CCn1cccc1	.	/	.	.	-100	.
Cc1cc(N=Cc2c(O)ccc3cc(Br)ccc23)no1	/	/	10µM	?	.	.
CCOC(=O)C(CCc1ccccc1)NC(C)C(=O)N1CCCC1C(=O)O (configuration not stated)	/	.	.	.	/	.
